The nature of experiment [1]: qHTS assay to identify small molecule agonists of the sonic hedgehog signaling (Shh) pathway (AID 1259368; calls by dose curve;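 further: NIH/3T3-derived 3T3Gli1-Luc cells carrying a stable Gli1-driven firefly luciferase reporter; series mostly up to about 92 µM; nearly all actives have a fitted effect of over 15% in size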). A digest of the protocol:
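A Gli1 transcriptional response element controlled firefly luciferase in 3T3Gli1-Luc cells. Compounds and a positive control were added 4 hr after plating, and cells were incubated a further 24 hr at 37 C before luminescence detection.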
A general note: Quantitative high-throughput screening tests each substance at several concentrations.

The target of experiment [2] is Estrogen receptor beta (Homo sapiens) (UniProt Q92731). The experiment is described as follows: qHTS assay to identify small molecule agonists of the estrogen receptor beta (ER-beta) signaling pathway (AID 1259377; active means well fitted activation curve with a large enough effect in the signal ratio in the repeat runs, not every such curve was filed as active; the % refers to the signal ratio; further: potency means the concentration at half of the fitted maximal effect). A digest of the protocol: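 qHTS in ER-beta-UAS-bla HEK293T cells: 6 hr settling, then 16 hr compound at 37C, then LiveBLAzer substrate 2 h at RT before fluorescence reading.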
Sequence of Estrogen receptor beta (Homo sapiens) (Q92731 whole entry, looked up): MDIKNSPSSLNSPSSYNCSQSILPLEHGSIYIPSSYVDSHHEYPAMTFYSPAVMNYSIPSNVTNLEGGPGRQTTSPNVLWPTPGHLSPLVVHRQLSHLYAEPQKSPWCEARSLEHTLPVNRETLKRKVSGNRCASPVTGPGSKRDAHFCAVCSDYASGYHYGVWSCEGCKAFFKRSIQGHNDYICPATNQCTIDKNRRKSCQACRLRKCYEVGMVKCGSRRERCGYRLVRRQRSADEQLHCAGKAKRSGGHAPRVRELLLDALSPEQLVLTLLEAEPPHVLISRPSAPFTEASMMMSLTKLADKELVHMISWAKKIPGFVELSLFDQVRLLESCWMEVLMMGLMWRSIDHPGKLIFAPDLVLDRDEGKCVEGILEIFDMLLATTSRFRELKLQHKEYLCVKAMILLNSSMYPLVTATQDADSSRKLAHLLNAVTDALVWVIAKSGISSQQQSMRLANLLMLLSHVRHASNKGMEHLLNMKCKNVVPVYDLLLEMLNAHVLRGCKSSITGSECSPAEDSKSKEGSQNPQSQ

Experiment [3] has the same target. Put plainly: qHTS assay to identify small molecule antagonists of the estrogen receptor beta (ER-beta) signaling pathway (AID 1259378; active means well fitted inhibition curve with a large enough effect in the signal ratio in the repeat runs, not every such curve was filed as active; the % refers to the signal ratio). A digest of the protocol: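 ER-beta-UAS-bla HEK293T (GripTite) cells in 2% charcoal-stripped FBS medium were preincubated 6 hr at 37C, dosed with compound, then stimulated with 1 nM E2 (final) for 16 hr; beta-lactamase reporter read by B/G FRET fluorescence after 2 hr substrate loading.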

Experiment [4] in a line: qHTS assay to identify small molecule agonists of the androgen receptor (AR) signaling pathway in the presence of an antagonist - cell viability counter screen (AID 1259379). Further: nearly all actives have a fitted effect of over 25% in size. Further: potency means the concentration at half of the fitted maximal effect. A digest of the protocol: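 Seed MDA-kb2 at 3,000 cells/well; incubate 5 hr, 37C, 0% CO2. Add nilutamide to 3.0uM final, then pin compounds at 15 concentrations. Incubate 16 hr. Add CellTiter-Fluor at 15 hr, read fluorescence after 1 hr.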

A short description of experiment [5]: qHTS assay to identify small molecule agonists of the estrogen receptor beta (ER-beta) signaling pathway - cell viability counter screen (AID 1259380). Further: nearly all actives have a fitted effect of over 30% in size. A digest of the protocol: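 CellTiter-Glo read, 30 min RT, same wells as bla assay; cells ER-beta-UAS-bla HEK293T; 16 hr compound, 37C; medium 2% charcoal-stripped FBS.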
The nature of experiment [6]: qHTS assay to identify small molecule antagonists of the estrogen receptor beta (ER-beta) signaling pathway - cell viability counter screen (AID 1259382). Further: series mostly up to about 92 µM; nearly all actives have a fitted effect of over 55% in size. A digest of the protocol:
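In this multiplexed counter screen, cells were seeded at 2,000 per well in medium with 2% charcoal-stripped FBS and incubated 6 hr before compound and 1nM final E2 were added. Sixteen hours later, ATP-based luminescence reported viability.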

The nature of experiment [7]: qHTS assay to identify small molecule agonists or antagonists of the thyroid stimulating hormone receptor (TSHR) signaling pathway - wild type cell line counter screen (AID 1259384; calls by dose curve). A digest of the protocol: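 Wild-type HEK293 cells were plated 18 h at 37 C/5% CO2, pin-dosed with compound plus Ro20-1724 medium, held 30 min at room temperature, then given cAMP-d2 and anti-cAMP-cryptate; fluorescence was read after 1 h. Fifteen concentrations, triplicate.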

Experiment [8] is described as follows: qHTS assay to identify small molecule agonists of the estrogen receptor alpha (ER-alpha) signaling pathway in the presence of an antagonist - cell viability counter screen (AID 1259386).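 Further: cells exposed to compounds for 22 h at 37 °C before the viability read; nearly all actives have a fitted effect of over 30% in size.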 Further: potency means the concentration at half of the fitted maximal effect. A digest of the protocol:
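Viability counter screen using VM7Luc4E2 (full-length ER-alpha, four ERE-luciferase). The cells were treated with compounds alongside ICI-182,780 10.0nM for 22hr, and live-cell protease fluorescence was quantified with CellTiter-Fluor.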

Experiment [9] can be described thus: qHTS assay to identify small molecule antagonists of the progesterone receptor (PR) signaling pathway - cell viability counter screen (AID 1346798). Further: series mostly up to about 92 µM; nearly all actives have a fitted effect of over 50% in size. A digest of the protocol: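 CellTiter-Glo luminescence; PR-UAS-bla HEK293T, 3,000 cells/well; compound + R5020, 16 hr, 37C/5% CO2; 30 min RT before read.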
The nature of experiment [10]: qHTS assay to identify small molecule agonists of the progesterone receptor (PR) signaling pathway - cell viability counter screen (AID 1346799; calls by dose curve; further: nearly all actives have a fitted effect of over 45% in size). A digest of the protocol:
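In parallel with the beta-lactamase readout, cytotoxicity toward PR-UAS-bla HEK293T cells was measured by CellTiter-Glo luminescence following 16 hr compound incubation in 2% charcoal-stripped FBS medium.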

A short description of experiment [11]: qHTS assay to identify small molecule antagonists of the TGF-beta/Smad signaling pathway - cell viability counter screen (AID 1346824). Further: nearly all actives have a fitted effect of over 50% in size. A digest of the protocol:
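SBE-bla HEK 293T cells were plated overnight at 37 C, then given compounds in DMSO plus TGF-beta1 (added as 0.25 ng/mL solution) for 5 hr. After the bla read, CellTiter-Glo was added to the same wells and luminescence read after 30 min at room temperature.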

The nature of experiment [12]: qHTS assay to identify small molecule agonists of the TGF-beta/Smad signaling pathway - cell viability counter screen (AID 1346829). Further: top concentration of the series differs between compounds; nearly all actives have a fitted effect of over 45% in size. A digest of the protocol:
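SBE-bla HEK 293T cells plated overnight, compound exposure 5 hr at 37 C. Viability read in the same wells by CellTiter-Glo luminescence after 30 min at room temperature, following the beta-lactamase read.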

A short description of experiment [13]: qHTS assay to identify small molecule agonists of the TGF-beta/Smad signaling pathway (AID 1346859; active means well fitted activation curve with a large enough effect in the signal ratio in the repeat runs, not every such curve was filed as active; the % refers to the signal ratio; further: series mostly up to about 77 µM). A digest of the protocol: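 After overnight seeding, SBE-bla HEK 293T cells are dosed with compounds in DMSO and kept 5 hr at 37 C, 5% CO2. LiveBLAzer-type FRET substrate is then applied for 2 hr at room temperature.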
In experiment [14] the target is Thyrotropin-releasing hormone receptor (Homo sapiens) (UniProt P34981). Put plainly: qHTS assay to identify small molecule antagonists of the thyrotropin-releasing hormone receptor (TRHR) signaling pathway (AID 1346877; active means well fitted inhibition curve with a large enough effect in the repeat runs, not every such curve was filed as active; further: series mostly up to about 51 µM). A digest of the protocol:
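Following an 18 h incubation at 37 °C and a 2 h calcium dye load, TRHR-HEK293 cells were exposed to compound (5 min, room temperature) and challenged with TRH, 1 nM final.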

Experiment [15] addresses Androgen receptor (Homo sapiens) (UniProt P10275). The experiment is described as follows: qHTS assay to identify small molecule agonists of the androgen receptor (AR) signaling pathway in the presence of an antagonist (AID 1259381; calls by dose curve; further: nearly all actives have a fitted effect of over 15% in size). A digest of the protocol: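 Test compounds at 15 concentrations were incubated for 16hr with MDA-kb2 reporter cells in presence of 3.0uM nilutamide (final). Signal: ONE-Glo luciferase luminescence.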

The target in experiment [16] is Estrogen receptor (Homo sapiens) (UniProt P03372). Put plainly: qHTS assay to identify small molecule agonists of the estrogen receptor alpha (ER-alpha) signaling pathway in the presence of an antagonist (AID 1259383; calls by dose curve; further: top concentration of the series differs between compounds; nearly all actives have a fitted effect of over 15% in size). A digest of the protocol: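 Stably transfected VM7Luc4E2 reporter cells, kept 5 days in charcoal-stripped serum, received ICI-182,780 at 10.0nM final before compound addition. Following 22hr incubation at 37C and 5% CO2, luciferase signal was read by luminescence.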
Sequence of Estrogen receptor (Homo sapiens) (P03372 whole entry, looked up): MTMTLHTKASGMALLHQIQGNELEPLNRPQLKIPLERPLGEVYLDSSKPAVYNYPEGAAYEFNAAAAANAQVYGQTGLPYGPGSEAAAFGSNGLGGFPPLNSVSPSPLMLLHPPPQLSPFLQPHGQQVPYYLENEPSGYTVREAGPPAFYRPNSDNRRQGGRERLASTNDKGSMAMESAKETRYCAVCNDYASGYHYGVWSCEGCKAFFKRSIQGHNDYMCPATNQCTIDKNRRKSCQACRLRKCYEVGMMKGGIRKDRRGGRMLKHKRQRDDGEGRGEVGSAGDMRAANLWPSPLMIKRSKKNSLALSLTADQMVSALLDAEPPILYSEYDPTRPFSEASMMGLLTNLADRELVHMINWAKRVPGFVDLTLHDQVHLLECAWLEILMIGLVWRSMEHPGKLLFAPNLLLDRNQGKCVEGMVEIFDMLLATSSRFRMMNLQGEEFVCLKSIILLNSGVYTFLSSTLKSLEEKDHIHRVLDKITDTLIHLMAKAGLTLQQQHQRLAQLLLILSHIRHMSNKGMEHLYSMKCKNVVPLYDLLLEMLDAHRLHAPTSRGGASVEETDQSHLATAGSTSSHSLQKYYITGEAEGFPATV

Experiment [17] deals with Progesterone receptor (Homo sapiens) (UniProt P06401). Put plainly: qHTS assay to identify small molecule agonists of the progesterone receptor (PR) signaling pathway (AID 1346784; calls by dose curve; further: nearly all actives have a fitted effect of over 30% in size). A digest of the protocol: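 Fluorescence from LiveBLAzer B/G FRET substrate cleavage (2 hr, RT) reported PR activation in PR-UAS-bla HEK 293T cells treated 16 hr at 37C/5% CO2 with compounds; medium contained 2% charcoal-stripped FBS.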
Sequence of Progesterone receptor (Homo sapiens) (P06401 whole entry, looked up): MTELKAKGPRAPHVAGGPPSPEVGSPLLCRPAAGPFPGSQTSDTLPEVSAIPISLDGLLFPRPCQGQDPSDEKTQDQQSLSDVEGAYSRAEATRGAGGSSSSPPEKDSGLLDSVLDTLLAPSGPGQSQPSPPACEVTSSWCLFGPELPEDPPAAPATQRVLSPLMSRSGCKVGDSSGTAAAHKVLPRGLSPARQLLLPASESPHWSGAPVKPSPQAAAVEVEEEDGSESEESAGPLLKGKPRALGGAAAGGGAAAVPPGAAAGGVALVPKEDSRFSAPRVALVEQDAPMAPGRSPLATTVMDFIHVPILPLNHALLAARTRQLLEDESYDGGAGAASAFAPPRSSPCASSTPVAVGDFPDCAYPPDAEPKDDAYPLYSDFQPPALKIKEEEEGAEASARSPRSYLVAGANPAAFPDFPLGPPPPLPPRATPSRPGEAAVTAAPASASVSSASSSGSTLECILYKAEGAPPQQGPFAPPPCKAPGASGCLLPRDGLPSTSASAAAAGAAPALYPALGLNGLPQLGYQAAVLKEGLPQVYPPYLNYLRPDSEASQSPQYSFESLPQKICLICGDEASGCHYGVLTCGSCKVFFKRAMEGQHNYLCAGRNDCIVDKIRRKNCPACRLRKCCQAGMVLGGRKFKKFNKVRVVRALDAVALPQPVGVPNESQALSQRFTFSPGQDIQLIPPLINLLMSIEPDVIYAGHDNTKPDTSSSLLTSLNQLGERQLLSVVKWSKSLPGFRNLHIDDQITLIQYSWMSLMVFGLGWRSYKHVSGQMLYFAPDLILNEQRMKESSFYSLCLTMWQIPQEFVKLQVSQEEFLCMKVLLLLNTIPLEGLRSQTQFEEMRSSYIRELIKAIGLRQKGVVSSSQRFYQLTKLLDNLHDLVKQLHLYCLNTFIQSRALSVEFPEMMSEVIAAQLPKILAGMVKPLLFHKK

For experiment [18] the target is unchanged. The experiment is described as follows: qHTS assay to identify small molecule antagonists of the progesterone receptor (PR) signaling pathway (AID 1346795; active means well fitted inhibition curve with a large enough effect in the signal ratio in the repeat runs, not every such curve was filed as active; the % refers to the signal ratio). A digest of the protocol:
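Fluorescence intensity measured 2 hr after adding beta-lactamase FRET substrate to PR-UAS-bla HEK293T cells that had been co-treated 16 hr with compound and 1 nM R5020 (final concentration) in 2% charcoal-stripped FBS.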

Experiment [19] concerns the target Thyrotropin receptor (Homo sapiens) (UniProt P16473). Put plainly: qHTS assay to identify small molecule antagonists of the thyroid stimulating hormone receptor (TSHR) signaling pathway (AID 1259385; calls by dose curve; further: nearly all actives have a fitted effect of over 20% in size). A digest of the protocol: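 TSHR-HEK293 cells were plated and held 18 h at 37C/5% CO2, then given compound plus Ro20-1724 and stimulated with TSH at 1.5 ng/mL final. After 30 min at room temperature, cAMP was detected with cAMP-d2/anti-cAMP-cryptate (1 h) by fluorescence.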

Values without a mark were called inactive. Inconclusive results are not listed. The source made the active and inactive calls. Unless noted, the call rests on the fitted dose curve; in most records, active means well fitted curve in the direction sought with a large enough effect in the repeat runs; inconclusive means weak or mixed curves; inactive means no such curve, though single readings can be large; an effect the other way counts as inactive or inconclusive.

Ten compounds from PubChem BioAssay (Tox21) can be followed below.

Sequence of Thyrotropin-releasing hormone receptor (Homo sapiens) (P34981 whole entry, looked up): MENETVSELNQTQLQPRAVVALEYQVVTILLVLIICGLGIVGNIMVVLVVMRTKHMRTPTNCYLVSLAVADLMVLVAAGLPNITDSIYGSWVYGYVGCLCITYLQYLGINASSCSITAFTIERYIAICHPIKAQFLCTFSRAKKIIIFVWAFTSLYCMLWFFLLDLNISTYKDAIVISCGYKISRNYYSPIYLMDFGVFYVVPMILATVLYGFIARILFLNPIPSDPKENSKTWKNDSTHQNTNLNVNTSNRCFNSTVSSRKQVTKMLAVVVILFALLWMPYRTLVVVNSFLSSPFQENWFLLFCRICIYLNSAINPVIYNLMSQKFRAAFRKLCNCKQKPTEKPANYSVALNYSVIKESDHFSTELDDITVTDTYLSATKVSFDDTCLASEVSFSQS
Sequence of Androgen receptor (Homo sapiens) (P10275 whole entry, looked up): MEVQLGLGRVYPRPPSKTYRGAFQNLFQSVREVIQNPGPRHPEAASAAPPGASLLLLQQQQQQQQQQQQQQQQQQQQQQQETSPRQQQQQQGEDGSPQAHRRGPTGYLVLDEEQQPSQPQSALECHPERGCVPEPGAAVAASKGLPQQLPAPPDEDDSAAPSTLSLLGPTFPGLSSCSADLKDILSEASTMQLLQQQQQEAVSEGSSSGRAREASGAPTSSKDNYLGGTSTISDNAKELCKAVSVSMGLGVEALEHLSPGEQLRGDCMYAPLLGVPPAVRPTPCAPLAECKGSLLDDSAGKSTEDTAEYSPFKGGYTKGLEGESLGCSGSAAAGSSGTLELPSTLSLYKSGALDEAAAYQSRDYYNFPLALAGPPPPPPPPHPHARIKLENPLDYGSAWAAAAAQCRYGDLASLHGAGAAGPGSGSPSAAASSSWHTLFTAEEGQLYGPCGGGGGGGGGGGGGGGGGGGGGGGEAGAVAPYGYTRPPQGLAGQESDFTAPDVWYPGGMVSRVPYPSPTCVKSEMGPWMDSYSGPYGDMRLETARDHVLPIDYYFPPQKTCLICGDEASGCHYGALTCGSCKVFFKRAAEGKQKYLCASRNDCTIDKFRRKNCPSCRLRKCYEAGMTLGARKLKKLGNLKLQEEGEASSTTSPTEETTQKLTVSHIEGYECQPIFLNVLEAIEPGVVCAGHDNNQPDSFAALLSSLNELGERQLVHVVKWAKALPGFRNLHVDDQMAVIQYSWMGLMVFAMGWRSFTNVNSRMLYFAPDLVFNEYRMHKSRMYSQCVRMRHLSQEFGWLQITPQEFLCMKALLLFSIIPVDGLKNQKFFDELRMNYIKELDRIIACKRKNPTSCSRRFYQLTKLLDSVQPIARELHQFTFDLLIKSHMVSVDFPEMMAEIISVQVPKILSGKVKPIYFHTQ
Sequence of Thyrotropin receptor (Homo sapiens) (P16473 whole entry, looked up): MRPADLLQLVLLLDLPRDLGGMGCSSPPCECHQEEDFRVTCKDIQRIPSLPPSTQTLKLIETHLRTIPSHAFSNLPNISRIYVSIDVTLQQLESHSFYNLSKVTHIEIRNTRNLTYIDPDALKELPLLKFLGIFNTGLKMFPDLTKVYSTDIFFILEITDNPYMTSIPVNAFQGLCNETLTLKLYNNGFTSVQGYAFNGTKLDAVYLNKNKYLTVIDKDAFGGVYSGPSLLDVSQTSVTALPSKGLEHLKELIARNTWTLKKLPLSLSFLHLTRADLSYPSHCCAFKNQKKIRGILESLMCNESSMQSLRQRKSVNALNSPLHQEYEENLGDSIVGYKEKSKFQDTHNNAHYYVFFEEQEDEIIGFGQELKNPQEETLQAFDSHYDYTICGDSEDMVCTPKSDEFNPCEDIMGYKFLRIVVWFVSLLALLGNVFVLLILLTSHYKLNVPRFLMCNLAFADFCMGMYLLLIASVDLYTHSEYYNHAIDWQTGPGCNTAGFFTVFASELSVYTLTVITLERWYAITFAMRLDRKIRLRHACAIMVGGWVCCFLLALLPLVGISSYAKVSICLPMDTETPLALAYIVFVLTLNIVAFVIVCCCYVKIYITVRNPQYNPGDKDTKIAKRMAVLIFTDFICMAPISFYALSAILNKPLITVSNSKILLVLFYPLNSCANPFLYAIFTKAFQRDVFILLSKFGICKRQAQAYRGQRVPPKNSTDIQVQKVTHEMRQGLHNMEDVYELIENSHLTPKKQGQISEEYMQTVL

In the case of `c1ccc2c(c1)ccc1c3ccccc3ccc21`, the call in experiment [1], in experiment [3], in experiment [6], in experiment [7], in experiment [11] and in [12] was inactive. The compound was classed as inactive in experiment [13] and in [14]. The Potency result in experiment [2], in [4], in experiment [5], in experiment [8], in [9] and in experiment [10] was “inactive” each time.
Turning to `O=C1c2ccccc2C(=O)N1CCl`, the compound was called inactive in experiment [1], in experiment [6], in [16], in experiment [11], in experiment [12] and in [13]. The result in [14] was inactive. Moreover, the Potency result in experiment [4], in experiment [5], in [15], in experiment [8], in [17] and in experiment [18] was “inactive” throughout. Moreover, the Potency entry in experiment [9] and in experiment [10] was “inactive” in each case.
On to `CC1COc2ccccc2N1` (stereo not given), for which the result in experiment [1], in experiment [6], in experiment [7], in experiment [19], in experiment [11] and in experiment [12] was inactive. Besides, the compound was called inactive in [14]. In addition, the Potency entry in experiment [4], in experiment [5], in experiment [8], in [17], in [18] and in experiment [9] was “inactive” each time. In addition, in [10], the Potency result is “inactive”.
Turning to `C=C(C)C(=O)OCC(C)(C)COC(=O)C(=C)C`, the outcome in [1], in experiment [3], in experiment [6], in experiment [16], in experiment [12] and in [13] was inactive. Moreover, the outcome in [14] was inactive. The Potency result in experiment [4], in experiment [5], in experiment [8], in experiment [17], in experiment [18] and in experiment [9] was “inactive” each time. Besides, in [10], the Potency result was “inactive”.
In the case of `O=C(c1ccc(O)cc1)c1ccc(O)c(O)c1O`, the call in experiment [1], in experiment [6], in experiment [11], in experiment [12], in [13] and in experiment [14] was inactive. Also, the Potency in experiment [2] was 15.4 µM (active). Also, the Potency entry in experiment [5], in experiment [17], in [9] and in [10] was “inactive” each time.
Consider `Brc1ccc(-c2ccccc2)cc1`, for which the result in [1], in experiment [7], in experiment [11] and in experiment [12] was inactive. Besides, the Potency result in experiment [4], in [5], in experiment [8], in experiment [17], in experiment [9] and in experiment [10] was “inactive” in each case.
For the compound `CC(=O)Nc1ccc(S(=O)(=O)Nc2ccc([N+](=O)[O-])cc2)cc1`, the compound was called inactive in experiment [1], in [6], in experiment [16], in experiment [7], in experiment [11] and in experiment [12]. For the same compound, the compound was called inactive in experiment [13] and in [14]. For the same compound, the Potency in [4] and in [8] was 23.7 µM (active) each time. Further, the Potency result in experiment [5], in [17], in [18] and in experiment [10] was “inactive” in each case.
With `CCC(C=O)CC`, the result in experiment [1], in [3], in [7], in experiment [19], in experiment [11] and in experiment [12] was inactive. The compound was classed as inactive in experiment [14]. Further, the Potency result in experiment [4], in experiment [5], in [8], in [18], in [9] and in experiment [10] was “inactive” each time.
Turning to `CCCOC(OCCC)OCCC`, the outcome in experiment [1], in experiment [3], in experiment [11], in experiment [12] and in experiment [13] was inactive. Further, the Potency entry in experiment [2], in experiment [5], in experiment [8], in [17], in experiment [18] and in experiment [10] was “inactive” in each case.
With `CCCC/C=C/C=C\C=O`, the compound was called inactive in experiment [1], in [6], in [16], in experiment [7], in [11] and in [12]. The Potency result in experiment [2], in experiment [4], in experiment [15], in experiment [8], in [17] and in experiment [18] was “inactive” throughout. Moreover, the Potency entry in [9] and in experiment [10] was “inactive” throughout.
